Common to all, as to assay: NCI-60 one-dose screen, 48 h (100 = growth as untreated, 0 = no growth, -100 = all killed)
Holding throughout (conditions): 10 µM unless noted

Experiment [1] concerns SK-MEL-2 melanoma.
Experiment [2] relates to EKVX NSCLC.
Experiment [3] has as its system SN12C renal.
Experiment [4] has as its system UO-31 renal.
Experiment [5] concerns TK-10 renal.
Experiment [6] concerns ACHN renal.
Experiment [7] deals with CAKI-1 renal.
In experiment [8] the test system is A498 renal.
Experiment [9] concerns CCRF-CEM leukemia.
Experiment [10] relates to MOLT-4 leukemia.
Experiment [11] concerns SR leukemia.
Experiment [12] deals with RPMI-8226 leukemia.
Experiment [13] concerns OVCAR-8 ovarian.
The test system of experiment [14] is OVCAR-5 ovarian.
Experiment [15] deals with OVCAR-4 ovarian.
Experiment [16] concerns SK-OV-3 ovarian.
Experiment [17] relates to OVCAR-3 ovarian.
For experiment [18], the system named is HS 578T breast.
In experiment [19] the test system is NCI/ADR-RES ovarian.
In experiment [20] the test system is IGROV1 ovarian.

In PubChem BioAssay (NCI) one finds growth data, which are given here for 8 molecules.

This is part of a sample that, as a whole, favours compounds with a hit. Of some 83,000 tested, about 20% had one in any assay.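 Note: values are percent growth. 100 is the growth of untreated cells, values between 100 and 0 indicate rising inhibition; between -100 and 0 indicates cell death.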 A number with no mark means an inactive call. The source made the active and inactive calls. The calls were made as follows: active = growth percent below 10; inactive = the rest.

Regarding `O=C1CC2C=CCN2C=C1NC(=O)c1ccccc1` (configuration not stated), the growth in experiment [1] was 118%; in experiment [2] it was 94.6%; in experiment [3], 99.5%; in [4] it was 98.2%; in [5], 93.5%; in experiment [6], 104%. Also, the growth in experiment [7] was 101%; in experiment [8] it was 102%; in [9], 109%; in experiment [10] it was 96.3%; in experiment [11], 88.7%; in [12], 112%. For the same molecule, the growth is 114% in experiment [13]; 97.4% in experiment [14]; 109% in [15]; 113% in [16]; 105% in experiment [17]; 115% in experiment [18]. Further, the growth in experiment [19] is 103%.
Consider `CNC(=O)c1cc(Oc2cccc3nc(NC(=O)Nc4ccc(F)cc4F)ccc23)ccn1`, for which the growth in experiment [1] was 71%; in [2] it was -0.932% (active); in experiment [3] it was 10.6%; in [4] it was 10.4%; in experiment [5] it was -37.7% (active); in experiment [6] it was 33.6%. In addition, the growth in experiment [7] was 72.7%; in [8], 68.1%; in experiment [9] it was 49.7%; in [10], 53.6%; in [11], 18%; in experiment [12], 30.4%. Also, the growth in [13] is 13.9%; in [14], 70.3%; in experiment [15], -63.4% (active); in experiment [16], 35.3%; in experiment [17], 0.213% (active); in experiment [18] it was 5.37% (active). In experiment [19], the growth is 22.5%.
`COC(=O)c1c(C)nc(C)c2c1C(=O)C(Br)=C(NCCN1CCOCC1)C2=O`: the growth in experiment [1] was 99.4%; in experiment [2], 100%; in experiment [3] it was 89.5%; in [4] it was 86.5%; in experiment [5] it was 108%; in experiment [6], 97.9%. In addition, the growth in [7] was 91.4%; in [8], 92.4%; in experiment [9], 97.3%; in experiment [10], 99.3%; in experiment [11] it was 107%; in [12], 93.7%. Besides, the growth in experiment [13] is 81.9%; in experiment [14], 118%; in experiment [15] it was 73.8%; in experiment [16], 138%; in experiment [17], 13.2%; in experiment [18] it was 110%. In addition, in experiment [19], the growth was 103%.
As to `CCN(CC)c1ccc(/C=N/NC(=O)c2ccccc2Nc2ccnc(C(F)(F)F)c2)c(O)c1`, the growth in [1] is 94.1%; in experiment [2], 30.5%; in [3], 22.2%; in experiment [4], 16%; in [5], 33.3%; in [6], 11.9%. The growth was 56.9% in experiment [7]; 47.8% in experiment [8]; 14.5% in experiment [9]; 59.6% in experiment [10]; 65.1% in experiment [11]; 35.1% in experiment [13]. Also, the growth in [14] was 57.3%; in experiment [15], 33.1%; in experiment [16] it was 19.9%; in [20], 47.5%; in experiment [17], 36.7%; in [18], 61.1%. Also, the growth in experiment [19] is 17.3%.
For the molecule `c1ccc(-c2nc(N3CCNCC3)c3oc(-c4ccccc4)nc3n2)cc1`, the growth in experiment [1] is -34.1% (active); in [2], -68.4% (active); in experiment [3], -82.1% (active); in [4], -99.8% (active); in experiment [5], -71.3% (active); in [6], -100% (active). The growth in experiment [7] is -94% (active); in experiment [8] it was 88.2%; in experiment [9], -31.1% (active); in experiment [10], -24.9% (active); in experiment [11] it was -1.84% (active); in experiment [12], -32.6% (active). In addition, the growth in [13] is -25.1% (active); in experiment [14], -82% (active); in [15] it was -88.2% (active); in experiment [16], -46% (active); in experiment [17] it was -53.4% (active); in [18], -60.7% (active). The growth in experiment [19] is -48.8% (active).
As to `CSc1nn2c(-c3cc4cc(Br)ccc4oc3=O)ccnc2c1C#N`, the growth in experiment [1] was 104%; in experiment [2], 92.2%; in experiment [3], 102%; in experiment [4], 89.8%; in experiment [5], 157%; in experiment [6], 105%. Moreover, the growth was 92.9% in experiment [7]; 104% in [8]; 101% in [9]; 104% in [10]; 94.7% in experiment [11]; 104% in experiment [13]. Moreover, the growth in experiment [14] was 112%; in [15], 101%; in experiment [16], 105%; in experiment [20], 97.2%; in experiment [17], 114%; in experiment [18], 109%. For the same molecule, the growth in experiment [19] is 110%.
With `Cc1nn(-c2ccccc2)c(Oc2ccccc2)c1/C=N/NC(=O)Cn1c(=O)sc2ccccc21`, the growth is 42.6% in experiment [1]; 33.3% in experiment [2]; 61.4% in experiment [3]; 35% in experiment [4]; 60.7% in experiment [5]; 47.2% in experiment [6]. In addition, the growth is 33.4% in [7]; 45.6% in [8]; 49.9% in experiment [9]; 10.3% in experiment [10]; 38.2% in [11]; 33.8% in [12]. Moreover, the growth in [13] was 48.8%; in experiment [14], 81.5%; in [15], 44.1%; in [16], 61%; in experiment [17], 61.6%; in experiment [18], 67.6%. The growth in experiment [19] is 44.4%.
As for `C=CCn1c(SCC(=O)Nc2ccc(C(=O)/C=C/c3cc(OC)c(OC)c(OC)c3)cc2)nnc1-c1cc(-c2ccc(S(N)(=O)=O)cc2)nc2ccccc12`, the growth is 100% in [1]; 100% in experiment [2]; 90.3% in experiment [3]; 77.1% in [4]; 141% in [5]; 93.8% in experiment [6]. In addition, the growth in experiment [7] is 72.2%; in experiment [8] it was 97%; in experiment [9] it was 29.5%; in [10] it was 59.7%; in experiment [11], 28.1%; in [12] it was 4.9% (active). Besides, the growth in experiment [13] is 57.2%; in experiment [14] it was 123%; in experiment [15], 83.7%; in [16], 111%; in [17] it was 81.1%; in experiment [18] it was 108%. Also, the growth in experiment [19] is 103%.
